Source: PubChem
EPAC1 ag val = human EPAC1 agonism, validation; EPAC1 Rap1b BODIPY-GDP exchange, fluorescence; Potency, µM, most hits filed as activators; AID 1645883; actives 1% (n = 16,000); O95398; also: nearly all actives have a fitted effect of over 70% in size
EPAC2 antag = human EPAC2 antagonism, validation; Q8WZA2; EPAC2 Rap1B BODIPY-GDP exchange, fluorescence; AID 1645886; actives 1.7% (n = 16,000); Potency, µM (titrated, usually from 112 µM), actives largely listed as inhibitors; also: nearly all actives have a fitted effect of over 40% in size
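Fluorescent exchange read-out: 100 nM EPAC2 with 250 nM RAP1B–BODIPY-GDP and 50 uM GDP; BODIPY-GDP release lowers fluorescence. Read at 480/540 nm every 5 min for 30 min at room temperature; normalized to 6.5 mM cAMP.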
Each line names hits and unclear results; the compound was inactive in the other large screens; ! = not active in a repeat. Sampled rows, rich in hits. Any-hit rate of the full collection: about 2.9%. Calls follow the shape of the dose curve; as a rule, active = well fitted curve in the direction sought with a large enough effect; inconclusive = small, poorly fitted or top-dose-only effect, or another doubt; inactive = no such curve, though single readings can be large; an effect the other way counts as inactive or inconclusive.

Cc1c(C)c2c(c(C)c1OC(=O)CCC(=O)OCCO)CC[C@@](C)(CCC[C@H](C)CCC[C@H](C)CCCC(C)C)O2	none
O=C1/C(=C\c2cccs2)CCC/C1=C\c1cccs1	none
CC(C)=CCc1c(O)cc(C)oc1=O	none
CC(=O)OCC(=O)[C@@]1(O)[C@H](C)C[C@H]2[C@@H]3C[C@H](F)C4=CC(=O)C=C[C@]4(C)[C@H]3[C@@H](O)C[C@@]21C	none
O=c1c(O)cc(C2Oc3cc(O)cc(O)c3CC2O)cc2c(C3Oc4cc(O)cc(O)c4CC3O)cc(O)c(O)c12 (configuration not stated)	EPAC2 antag 20µM
O=C(c1ccco1)N1CCC2(CC1)CN(c1ccc(-c3ccccc3)cc1)C2	EPAC1 ag val inconclusive
O=C1c2ccccc2C(=O)c2c(O)ccc(O)c21	none
O=C(CO)[C@@H](O)[C@H](O)[C@H](O)CO	none
C=C(NC(=O)C(=C)NC(=O)c1csc(C2=N[C@@H]3c4csc(n4)[C@H]4NC(=O)c5csc(n5)[C@H]([C@](C)(O)[C@@H](C)O)NC(=O)[C@H]5CSC(=N5)C(=CC)NC(=O)C([C@@H](C)O)NC(=O)c5csc(n5)[C@]3(CC2)NC(=O)[C@H](C)NC(=O)C(=C)NC(=O)[C@H](C)NC(=O)C([C@@H](C)CC)NC2C=Cc3c([C@H](C)O)cc(nc3C2O)C(=O)O[C@@H]4C)n1)C(N)=O (some centres not stated)	none
Cc1nc2sccn2c1CN1CCOc2ccc(CN3C[C@@H](C)O[C@@H](C)C3)cc2C1	none
CCCCCCCCCCCCCCCCCCOCC(COP(=O)([O-])OCC[N+](C)(C)C)OC (configuration not stated)	none
COc1ccc(-c2nc3cnc(Nc4cccc(OC)c4)nc3n(CCC#N)c2=O)cc1	EPAC1 ag val 100µM
CC(=O)N1CCC2(CCCN(c3ccc(-c4ccccc4)cc3)C2)CC1	EPAC1 ag val 100µM, EPAC2 antag inconclusive
COC(=O)C1=C(C)NC(C)=C(C(=O)OC)C1c1ccccc1[N+](=O)[O-]	EPAC2 antag inconclusive
COc1ccc(-c2nc3cnc(Oc4ccccc4)nc3n(CCC#N)c2=O)cc1	EPAC1 ag val inconclusive
COc1cccc(Nc2ncc3nc(-c4cc(F)cc(F)c4)c(=O)n(CCC#N)c3n2)c1	EPAC1 ag val 112µM, EPAC2 antag inconclusive
CC(C)c1c(C(=O)NCC(C)(C)N2CCOCC2)cnn1-c1nccc(-c2cccs2)n1	none
[N-]=[N+]=NC[C@H](Cc1ccccc1)N1CC[C@@H](O)CCC1=O	none
CC1(C)C2CC[C@]3(C)[C@H](C(=O)C=C4[C@@H]5C[C@@](C)(C(=O)O)CC[C@]5(C)CC[C@]43C)[C@@]2(C)CC[C@@H]1O[C@H]1O[C@H](C(=O)O)[C@@H](O)[C@H](O)[C@H]1O[C@@H]1O[C@H](C(=O)O)[C@@H](O)[C@H](O)[C@H]1O (some centres not stated)	EPAC2 antag inconclusive
COc1ccc(/C=C/C(=O)c2cccs2)c(OC)c1	EPAC1 ag val inconclusive
O=C(Oc1ccccc1)N1CCC2(CCCN(c3cccc(-c4ccccc4)c3)C2)CC1	EPAC1 ag val inconclusive
C[C@@H](O[C@H]1OCCN(Cc2n[nH]c(=O)[nH]2)[C@@H]1c1ccc(F)cc1)c1cc(C(F)(F)F)cc(C(F)(F)F)c1	EPAC2 antag 50.1µM
CCC(C)(C)C(=O)O[C@@H]1C[C@@H](C)C=C2C=C[C@H](C)[C@H](CC[C@@H]3C[C@@H](O)CC(=O)O3)[C@H]21	EPAC2 antag 50.1µM
CCC1OC(=O)C[C@@H](O)[C@H](C)[C@@H](O[C@@H]2O[C@H](C)C[C@H](N(C)C)[C@H]2O)[C@@H](CC=O)C[C@@H](C)C(=O)/C=C/[C@]2(C)OC2C1C (some centres not stated)	none
c1cnc2cc3c(cc2n1)[C@@H]1CNC[C@H]3C1	none
CCNc1ncc2nc(-c3cccs3)c(=O)n(C[C@H]3CCCO3)c2n1	none
O=C(O)COc1ccc(C(=O)c2cccs2)c(Cl)c1Cl	none
CCOC(=O)C1=C(COCCN)NC(C)=C(C(=O)OC)C1c1ccccc1Cl (configuration not stated)	none
CN1CCN(c2ncc3nc(CCc4ccccc4)c(=O)n(Cc4cccs4)c3n2)CC1	EPAC1 ag val 100µM
COc1ccc(-c2nc3cnc(Nc4ccccc4)nc3n(CCC#N)c2=O)cc1	EPAC1 ag val 112µM
CCc1ccc2c(c1)N(CC(C)CN(C)C)c1ccccc1S2 (configuration not stated)	none
CCOC(=O)C1=C(C)NC(C)=C(C(=O)OC)C1c1cccc(Cl)c1Cl (configuration not stated)	EPAC1 ag val 56µM!, EPAC2 antag inconclusive
COc1cc(C(=O)NS(=O)(=O)c2ccccc2C)ccc1Cc1cn(C)c2ccc(NC(=O)OC3CCCC3)cc12	EPAC2 antag 79.4µM
C[n+]1c2cc(N)ccc2cc2ccc(N)cc21 (tested in a mixture with another compound)	EPAC1 ag val 25.1µM
CCC(C)(C)C(=O)OC1CC(C)C=C2C=CC(C)C(CCC3CC(O)CC(=O)O3)C21 (configuration not stated)	none
COC(=O)C1=C(C)NC(COC(N)=O)=C(C(=O)OC(C)C)C1c1cccc(Cl)c1Cl (configuration not stated)	EPAC1 ag val inconclusive, EPAC2 antag 50.1µM
CCO[C@H]1[C@H](NC(=O)c2cccnc2)c2ccccc2C12CCN(C(=O)c1ccoc1)CC2	none
S=C(S)O[C@@H]1C[C@@H]2C[C@H]1[C@@H]1CCC[C@H]21	EPAC2 antag 50µM
COc1cccc(Nc2ncc3nc(-c4ccc(F)cc4)c(=O)n(C)c3n2)c1	none
C=CS(=O)(=O)N(Cc1ccccc1Br)[C@H](CO)Cc1ccccc1	EPAC2 antag 35.5µM
O=C(c1ccco1)N1CCC2(CC1)CN(c1cccc(-c3ccccc3)c1)C2	EPAC1 ag val 100µM, EPAC2 antag inconclusive
C/C=C1\NC(=O)[C@H]2CSSCC/C=C/[C@H](CC(=O)N[C@H](C(C)C)C(=O)N2)OC(=O)C(C(C)C)NC1=O (some centres not stated)	none
C=C1CCC(O)C/C1=C\C=C1/CCCC2(C)C1CCC2C(C)/C=C/C(C)C(C)C (configuration not stated)	EPAC2 antag 50µM
O=C(Nc1cc(C(=O)Nc2ccc(S(=O)(=O)O)cc2S(=O)(=O)O)cc(C(=O)Nc2ccc(S(=O)(=O)O)cc2S(=O)(=O)O)c1)Nc1cc(C(=O)Nc2ccc(S(=O)(=O)O)cc2S(=O)(=O)O)cc(C(=O)Nc2ccc(S(=O)(=O)O)cc2S(=O)(=O)O)c1	EPAC1 ag val inconclusive
O=C(CO)[C@@H](O)[C@H](O)[C@@H](O)C(=O)O	none
O=S(=O)(N(Cc1ccccc1)[C@@H](CO)Cc1ccccc1)N(Cc1ccccc1)[C@@H](CO)Cc1ccccc1	none
C=C1C(=C/C=C2\CCC[C@]3(C)[C@@H]([C@H](C)/C=C/[C@@H](O)C4CC4)CC[C@@H]23)C[C@@H](O)C[C@@H]1O	none
S=C(S)OC1CC2CC1C1CCCC21 (configuration not stated)	none
COc1cc(O)c(C(=O)/C=C/c2ccc(OC)c(O)c2)c(OC)c1	EPAC1 ag val 100µM
CC[C@@]1(O)C[C@H](O[C@H]2C[C@H](N(C)C)[C@H](O[C@H]3C[C@H](O)[C@H](O[C@H]4CCC(=O)[C@H](C)O4)[C@H](C)O3)[C@H](C)O2)c2c(cc3c(c2O)C(=O)c2c(O)cccc2C3=O)[C@H]1C(=O)OC	none
O=C([C@@H]1C[C@@H](Sc2nc3ccccc3[nH]2)CN1Cc1ccc(C(F)(F)F)cc1)N1CCN(c2ccccc2F)CC1	none
CC(=O)OCC(=O)[C@@]1(O)CC[C@H]2[C@@H]3CCC4=CC(=O)CC[C@]4(C)C3=CC[C@@]21C	none
